According to PubChem BioAssay AID504708 (Sanford-Burnham Center for Chemical Genomics, 2011):
This is one part of the list. Unmarked numbers belong to inactive results. The source made the active and inactive calls.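 The calls were made as follows: active = inhibition at or below a set negative limit, negative inhibition meaning the enzyme was activated; inactive = the rest.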

Biological target: Hexokinase HKDC1 (Homo sapiens) (UniProt Q2TB90)
Experiment: HKDC1 hexokinase activators, confirmation, biochemical, single concentration (AID 504708)
Settings: recombinant HKDC1, G6PDH/diaphorase resazurin fluorescence; at 20 µM; stronger effect = lower value

Chain of Hexokinase HKDC1 (Homo sapiens) (Q2TB90 whole entry, looked up): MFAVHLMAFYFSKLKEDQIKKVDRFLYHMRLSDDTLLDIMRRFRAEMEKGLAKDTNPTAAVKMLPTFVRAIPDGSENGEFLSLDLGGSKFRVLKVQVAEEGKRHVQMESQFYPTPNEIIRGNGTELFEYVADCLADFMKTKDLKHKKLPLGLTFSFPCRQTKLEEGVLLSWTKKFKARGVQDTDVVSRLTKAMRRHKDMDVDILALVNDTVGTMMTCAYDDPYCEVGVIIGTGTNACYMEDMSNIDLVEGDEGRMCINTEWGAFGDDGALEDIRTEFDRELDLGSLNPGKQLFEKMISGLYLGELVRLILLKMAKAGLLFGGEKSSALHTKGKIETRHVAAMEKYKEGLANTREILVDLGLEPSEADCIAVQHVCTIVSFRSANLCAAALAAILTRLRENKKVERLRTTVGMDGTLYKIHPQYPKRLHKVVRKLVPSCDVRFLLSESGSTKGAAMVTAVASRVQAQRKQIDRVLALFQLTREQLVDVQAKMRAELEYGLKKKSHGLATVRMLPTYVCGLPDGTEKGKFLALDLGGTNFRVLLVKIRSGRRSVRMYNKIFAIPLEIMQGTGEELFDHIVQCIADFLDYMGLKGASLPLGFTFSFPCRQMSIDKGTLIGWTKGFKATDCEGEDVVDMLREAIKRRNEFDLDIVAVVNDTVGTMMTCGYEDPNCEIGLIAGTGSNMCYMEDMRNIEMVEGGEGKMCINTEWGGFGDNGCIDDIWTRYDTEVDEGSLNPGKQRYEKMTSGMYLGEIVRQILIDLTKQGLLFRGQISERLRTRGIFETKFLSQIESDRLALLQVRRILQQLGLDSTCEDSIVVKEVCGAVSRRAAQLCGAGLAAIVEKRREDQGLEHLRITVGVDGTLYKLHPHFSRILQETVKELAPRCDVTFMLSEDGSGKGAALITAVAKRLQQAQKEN

Compound	inhibition
CC(=O)OC1C2(CC3N4C(=O)C5(CO)SSC4(CC31O)C(=O)N5C)OC(C)C(C)(C)C2=O (configuration not stated)	-77% (active)
O=C1NC(=O)N(c2ccc(F)cc2)C(=O)/C1=C/c1ccc2c(c1)CCCN2Cc1ccccc1	1.36%
